“And” between values parts separate entries of the source, which are not always exact repeats. Equal entries are not always repeated. Where a structure was tested more than once in an assay, its records may differ in their call. The source made the active and inactive calls. Rule for the calls: active = hit-call score of the fitted dose curve at least 0.9, where 1 is the maximum; inactive = score below 0.9.

Read-out in this test: Intercellular Adhesion Molecule 1 (ICAM1), ICAM1 (gene 3383)
In words: BSK_BE3C_ICAM1: BioMAP Diversity Plus: BE3C Assay for Intercellular Adhesion Molecule 1 (ICAM1) Biomarker Activity (AID 2284278). Particulars: primary human bronchial epithelial cells. How it is done: BSK_BE3C is a cell-based, multiplexed-readout assay that uses bronchial epithelial cell, a human lung primary cell, with measurements taken at 24 hours after chemical dosing in a 96-well plate.BSK_BE3C_ICAM1 is an assay component measured in the BSK_BE3C assay. It measures ICAM-1 antibody related to regulation of gene expression using ELISA technology.Data from the assay component BSK_BE3C_ICAM1 was analyzed at the endpoint, BSK_BE3C_ICAM1, in the positive analysis fitting direction relative to DMSO as the negative control and baseline of activity. Using a type of binding reporter, gain or loss-of-signal activity can be used to understand protein changes. To generalize the intended target to other relatable targets, this assay endpoint is annotated to the 'cell adhesion molecules' intended target family, where the subfamily is 'Immunoglobulin CAM'.
The levels of cell surface (or secreted, indicated by the prefix "s") biomarker endpoints were measured by ELISA. Overt cytotoxicity to cells in confluent adherent cultures (all systems other than the BT system) was assessed by measuring total protein levels using sulforhodamine B (SRB) staining in parallel cultures at the time of biomarker measurements, indicated as SRB endpoints. For proliferation assays for adherent cell types, individual cell types are cultured at sub-confluence and relative cell numbers quantified by SRB staining at time points optimized for each system (48 h: 3C and CASM3C systems; 72 h: BT and HDF3CGF systems; 96 h: SAg system). SRB was performed by staining cells with 0.1% SRB after fixation with 10% TCA and reading wells at 560 nm.Viability and proliferation of PBMC (T cells) was quantified by Alamar Blue reduction for the SAg and BT systems. For PBMC viability (referred to as PBMC Cytotoxicity within the assay endpoint names), cells were plated (75,000/well in a 96-well plate) and then chemical samples added for 1 h before addition of activators, SEB and TSST-1 (20 ng/mL final concentration each). Cells were incubated for 90 h. Then, Alamar Blue (20 uL/well) (Invitrogen, Cat DAL1100) was added for 6 h, and the plates were read with a fluorescence microplate reader at 546/580 nm (excitation/emission). For PBMC proliferation, cells were plated and activated as above but incubated for only 16 h prior to addition of Alamar Blue. Plates were read after 6 h.
One may read the AC50 as the concentration at which the activity in the assay is half-maximal. Regarding `CCCCC(CC)COP(=O)(O)OCC(CC)CCCC` (stereo not given), the result was inactive and the AC50 is 29 µM (active).

Take `CCCCCCCCC(F)(F)C(F)(F)C(F)(F)C(F)(F)C(F)(F)C(F)(F)F`: the result was inactive.

As to `O=C(O)C(F)(F)C(F)(F)C(F)(F)C(F)(F)C(F)(F)C(F)(F)C(F)(F)C(F)(F)C(F)(F)C(F)F`, the AC50 was 20.3 µM (active) and 21.1 µM (active).

`FC(F)(F)C(F)(F)C(F)(F)C(F)(F)CCI`: the result was inactive.

As to `FC(F)(F)C(F)(F)C(F)(F)C(F)(F)C(F)(F)C(F)(F)C(F)(F)C(F)(F)F`, the outcome was inactive.

Turning to `O=C(O)C(F)(F)C(F)(F)C(F)(F)F`, the result was inactive.

Consider `O=C(Cl)C(F)(F)C(F)(F)C(F)(F)C(F)(F)C(F)(F)C(F)(F)C(F)(F)C(F)(F)F`, for which the AC50 is 50.4 µM (active) and 58.6 µM (active) and 57.1 µM (active).

Consider `FC(F)(F)C(F)(F)C(F)(F)C(F)(F)C(F)(F)C(F)(F)CCS`, for which the outcome was inactive.

Consider `O=C(O)C(F)(F)C(F)(F)C(F)(F)C(F)(F)C(F)(F)C(F)(F)C(F)(F)C(F)(F)Cl`, for which the AC50 is 45.1 µM (active) and 45.8 µM (active).

With `CCO[Si](CCC(F)(F)C(F)(F)C(F)(F)C(F)(F)C(F)(F)C(F)(F)F)(OCC)OCC`, the outcome was inactive.

For `FC(F)(F)C(F)(F)CNCC(F)(F)C(F)(F)F`, the result was inactive.

Turning to `O=C(O)C(F)(F)C(F)(F)C(F)(F)C(F)(F)F`, the outcome was inactive.

Consider `C=CC(=O)OCC(F)(F)C(F)(F)C(F)(F)C(F)(F)COC(=O)C=C`, for which the AC50 was 26.3 µM (active) and 25.9 µM (active).

Turning to `FC(F)(Br)C(F)(F)C(F)(F)C(F)(F)C(F)(F)C(F)(F)Br`, the outcome was inactive.

Turning to `O=S(=O)(OCCOC(F)(F)F)C(F)(F)F`, the outcome was inactive.

`C=C(C)C(=O)OCC(F)(F)C(F)(F)C(F)(F)F`: the outcome was inactive.

Regarding `FC(F)(F)C(F)(F)C(F)(F)C(F)(F)C(F)(F)C(F)(F)CC1CO1` (stereo not given), the result was inactive.

For the compound `Cc1ccc(S(=O)(=O)OCC(F)(F)C(F)(F)C(F)(F)C(F)(F)C(F)(F)C(F)F)cc1`, the result was inactive.

Turning to `O=P(O)(O)OCCC(F)(F)C(F)(F)C(F)(F)C(F)(F)C(F)(F)C(F)(F)F`, the result was inactive.

Regarding `FC(F)(F)C(F)(F)C(F)(F)C(F)(F)C(F)(F)C(F)(F)C(F)(F)I`, the outcome was inactive.

Turning to `C=C(C)C(=O)OCC(F)(F)C(F)(F)C(F)(F)C(F)(F)C(F)(F)C(F)(F)C(F)(F)F`, the result was inactive.

Consider `FC(F)(F)C(F)(F)C(F)(F)CI`, for which the result was inactive.

Take `C=CC(F)(F)C(F)(F)C(F)(F)C(F)(F)C(F)(F)C(F)(F)C(F)(F)C(F)(F)F`: the result was inactive.

`OCC(F)(F)C(F)(F)C(F)(F)C(F)(F)C(F)(F)C(F)F`: the result was inactive.

For the compound `FC(F)(F)C(F)(F)C(F)(F)C(F)(F)C(F)(F)CCI`, the result was inactive.

For the compound `FC(F)(F)C(F)(F)C(F)(F)C(F)(F)C(F)(F)C(F)(F)C(F)(F)Br`, the result was inactive.

For `O=C(CC(=O)C(F)(F)C(F)(F)F)C(F)(F)F`, the result was inactive.

Turning to `OCC(F)(F)C(F)(F)C(F)(F)F`, the outcome was inactive.

As for `OCC(F)(F)C(F)(F)C(F)(F)C(F)F`, the result was inactive.

On to `O=S(=O)(O)C(F)(F)C(F)(F)C(F)(F)C(F)(F)C(F)(F)C(F)(F)C(F)(F)F`, for which the outcome was inactive.

`FC(F)(F)C(F)(F)C(F)(F)C(F)(F)C(F)(F)C(F)(F)C(F)(F)C(F)(F)CCS`: the outcome was inactive.

Consider `OCCCC(F)(F)C(F)(F)C(F)(F)C(F)(F)C(F)(F)C(F)(F)C(F)(F)F`, for which the AC50 was 53.8 µM (active) and 51.3 µM (active).

In the case of `C=C(C)C(=O)OCCC(F)(F)C(F)(F)C(F)(F)C(F)(F)C(F)(C(F)(F)F)C(F)(F)F`, the result was inactive.

As to `CC(C)(C)C(=O)CC(=O)C(F)(F)C(F)(F)C(F)(F)F`, the outcome was inactive.

Turning to `C=CC(=O)OCC(F)(F)C(F)(F)C(F)(F)C(F)(F)C(F)(F)C(F)(F)C(F)(F)F`, the result was inactive.

As to `NC(=O)C(F)(F)C(F)(F)C(F)(F)C(F)(F)F`, the result was inactive.

On to `O=C(O)C(F)(F)C(F)(F)OC(F)(F)F`, for which the outcome was inactive.

Regarding `COC(=O)CCC(F)(F)C(F)(F)C(F)(F)C(F)(F)F`, the result was inactive.

As for `N=C(N)C(F)(F)C(F)(F)C(F)(F)C(F)(F)C(F)(F)C(F)(F)C(F)(F)F`, the outcome was inactive.

The record behind these values is PubChem BioAssay (EPA / NIEHS).
